# Laboratory results from PubChem BioAssay (EPA / NIEHS).
# Values joined by “and” are separate entries in the source; they are usually repeats but may differ in a detail not shown here. Identical values can stand only once. Inconclusive results are not listed. Some structures have more than one record in an assay (separate samples or runs), and their calls can disagree. Active and inactive are the calls of the source. The calls were made as follows, unless noted: active = hit-call score of the fitted dose curve at least 0.9, where 1 is the maximum; inconclusive = response in the unintended direction; inactive = score below 0.9.
# How the values were obtained:
# [1] = CCTE_Shafer_MEA_acute_burst_duration_mean: CCTE's Neural Acute Assay for Mean Burst Duration, Shafer Lab (AID 2284014; active = hit-call score of the fitted dose curve at least 0.9, where 1 is the maximum; inactive = score below 0.9;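 also: hits are decreases in mean burst duration relative to DMSO controls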)
# Procedure, shortened: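 Rat primary cortical neurons on 48-well MEA, treated at DIV 13 or 15 with 0.03-40 uM in at least 3 wells. Value is percent change in mean burst duration, comparing 40 min recordings at 37 C before and during exposure.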
# [2] = CCTE_Shafer_MEA_acute_per_burst_spike_number_mean: CCTE's Neural Acute Assay for Average Number of Spikes Per Burst, Shafer Lab (AID 2284015; active = hit-call score of the fitted dose curve at least 0.9, where 1 is the maximum; inactive = score below 0.9;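 also: hits are decreases in mean spikes per burst versus baseline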)
# Procedure, shortened: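 Rat primary cortical neurons on 48-well MEAs (DIV 13 or 15) were treated with 0.03-40 uM compound at 37 C. Mean spikes per burst over 40 min were recorded before and after exposure and expressed as percent change from baseline, relative to DMSO.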
# [3] = CCTE_Shafer_MEA_acute_interburst_interval_mean: CCTE's Neural Acute Assay for Mean Interburst Interval, Shafer Lab (AID 2284016; active = hit-call score of the fitted dose curve at least 0.9, where 1 is the maximum; inactive = score below 0.9;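 also: percent change of mean interburst interval versus each well's own pre-dose baseline; curves fitted for decrease in interburst interval relative to DMSO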)
# Procedure, shortened: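 Rat primary cortical neurons on 48-well MEAs at DIV 13 or 15 were exposed acutely to 0.03-40 uM. Spikes detected at 8x rms noise, 37 C. Mean interburst interval from 40 min recordings expressed as percent change from 40 min pre-treatment baseline.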
# [4] = CCTE_Shafer_MEA_acute_burst_percentage_mean: CCTE's Neural Acute Assay for Percentage of Spikes in a Burst, Shafer Lab (AID 2284017; active = hit-call score of the fitted dose curve at least 0.9, where 1 is the maximum; inactive = score below 0.9;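 as to AC50: curve fitted for loss of signal so potency reflects decreased burst percentage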)
# Procedure, shortened: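 Primary rat cortical neurons on 48-well MEA plates, treated on DIV 13 or 15 at 0.03-40 uM. Spikes detected at 8x rms noise at 37C; percent change from 40-min baseline to 40-min post-dose recording, fitted versus DMSO.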
# [5] = CCTE_Shafer_MEA_acute_burst_percentage_std: CCTE's Neural Acute Assay for Standard Deviation of Burst Percentage, Shafer Lab (AID 2284018; active = hit-call score of the fitted dose curve at least 0.9, where 1 is the maximum; inactive = score below 0.9;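 also: fitted in the negative direction so actives lower burst percentage SD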)
# Procedure, shortened: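 Rat primary cortical neurons on 48-well MEAs, DIV 13 or 15, 37 C. 40-min baseline then 40-min recording with compound (0.03-40 uM); well-level SD of per-electrode burst spike percentage, expressed as percent change from baseline.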
# [6] = CCTE_Shafer_MEA_acute_per_network_burst_spike_number_mean: CCTE's Neural Acute Assay for Average Number of Spikes in a Network Burst, Shafer Lab (AID 2284019; active = hit-call score of the fitted dose curve at least 0.9, where 1 is the maximum; inactive = score below 0.9)
# Procedure, shortened: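 Rat primary cortical neurons on 48-well MEA at DIV 13 or 15, 37 C; compounds 0.03-40 uM, at least three wells each. 40-min baseline then 40-min exposure recording; percent change in mean spikes per network burst.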
# [7] = CCTE_Shafer_MEA_acute_per_network_burst_electrodes_number_mean: CCTE's Neural Acute Assay for Mean Number of Electrodes in a Network Burst, Shafer Lab (AID 2284021; active = hit-call score of the fitted dose curve at least 0.9, where 1 is the maximum; inactive = score below 0.9;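 also: curves fitted for decreases only so hits reduce electrodes per burst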)
# Procedure, shortened: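 Cultures of rat cortex neurons were exposed on DIV 13 or 15 to compounds at 0.03-40 uM in at least three wells each. Activity over 40 min before and 40 min after exposure at 37 C gave the percent change in electrodes per network burst.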
# [8] = CCTE_Shafer_MEA_acute_network_burst_percentage: CCTE's Neural Acute Assay for Percentage of Network Bursts, Shafer Lab (AID 2284022; active = hit-call score of the fitted dose curve at least 0.9, where 1 is the maximum; inactive = score below 0.9;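 also: curves fitted for loss so actives lower network burst percentage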)
# Procedure, shortened: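 Cortical neurons from rat were grown over microelectrode arrays and used on day 13 or 15 in vitro. Wells with at least 10 active electrodes received test chemical at 0.03-40 uM. Activity during 40 min of exposure was compared with the preceding 40-min baseline.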
# [9] = CCTE_Shafer_MEA_acute_cross_correlation_area: CCTE's Neural Acute Assay for Area of Cross Correlation, Shafer Lab (AID 2284024; active = hit-call score of the fitted dose curve at least 0.9, where 1 is the maximum; inactive = score below 0.9;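 also: area under pooled inter-electrode spike cross-correlation near zero lag as percent change from own baseline; curves fitted for loss of cross-correlation area so actives lower synchrony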)
# Procedure, shortened: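 Acute exposure of mature rat cortical networks (day 13 or 15 post-plating) to 0.03-40 uM compound. Spontaneous spiking on MEA, 40 min pre- and post-dose at 37 C.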
# [10] = CCTE_Shafer_MEA_acute_cross_correlation_HWHM: CCTE's Neural Acute Assay for Cross Correlation at Half Width at Half Maximum, Shafer Lab (AID 2284026; active = hit-call score of the fitted dose curve at least 0.9, where 1 is the maximum; inactive = score below 0.9;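 also: percent change per well from pre-dose baseline in spike cross-correlogram half width; hits are a decrease in cross-correlogram half width relative to DMSO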;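 as to outcome: spontaneous network firing of rat primary cortical neurons on multiwell microelectrode arrays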)
# Procedure, shortened: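 Primary cortex (rat), MEA, DIV 13/15; compound 0.03-40 uM; 40 min pre + 40 min post at 37 C; spike threshold 8x rms; wells need ≥10 active electrodes; endpoint = % change in cross-correlogram HWHM vs baseline, DMSO negative control.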
# [11] = CCTE_Shafer_MEA_acute_synchrony_index: CCTE's Neural Acute Assay for Synchrony, Shafer Lab (AID 2284027; active = hit-call score of the fitted dose curve at least 0.9, where 1 is the maximum; inactive = score below 0.9;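 also: fitted for loss of signal so actives lower synchrony relative to DMSO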)
# Procedure, shortened: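 Readout is percent change in the unitless network synchrony index (0 low, 1 high) between a 40-min baseline and a 40-min recording in compound. Cultures were primary rat cortical neurons on MEAs, treated at 0.03-40 uM on DIV 13 or 15.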
# [12] = molecular target: Estrogen receptor (Homo sapiens) (UniProt P03372); test: CCTE_Deisenroth_AIME_96WELL_LUC_Active: CCTE's 96-well Estrogen Receptor Transactivation Assay with AIME metabolic competence (ERTA luciferase; metabolism positive), Deisenroth Lab (AID 2284023)
# Estrogen receptor (Homo sapiens), sequence (P03372 whole entry, looked up): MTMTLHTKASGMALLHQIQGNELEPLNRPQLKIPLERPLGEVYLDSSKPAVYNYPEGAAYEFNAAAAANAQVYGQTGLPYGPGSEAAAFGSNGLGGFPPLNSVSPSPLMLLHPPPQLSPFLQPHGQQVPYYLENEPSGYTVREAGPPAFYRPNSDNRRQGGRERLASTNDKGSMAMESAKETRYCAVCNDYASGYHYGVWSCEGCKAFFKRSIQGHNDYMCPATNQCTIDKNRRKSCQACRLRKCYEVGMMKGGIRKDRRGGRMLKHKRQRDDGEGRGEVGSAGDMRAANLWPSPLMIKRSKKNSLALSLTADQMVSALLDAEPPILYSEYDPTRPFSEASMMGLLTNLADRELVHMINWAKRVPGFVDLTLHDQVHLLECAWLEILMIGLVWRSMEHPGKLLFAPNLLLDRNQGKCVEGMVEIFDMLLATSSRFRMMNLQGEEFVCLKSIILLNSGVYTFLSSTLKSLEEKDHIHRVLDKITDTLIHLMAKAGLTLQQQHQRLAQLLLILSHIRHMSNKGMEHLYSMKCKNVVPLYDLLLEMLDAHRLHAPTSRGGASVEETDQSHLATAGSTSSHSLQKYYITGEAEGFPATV
# Procedure, shortened: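 Chemicals pre-incubated 2 h with alginate-immobilized phenobarbital/beta-naphthoflavone-induced male Sprague Dawley rat liver S9, then medium transferred to VM7Luc4E2 cells for 24 h luciferase read-out. 10-point series 0.002 - 200 uM; fitted relative to 17beta-estradiol.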
# [13] = molecular target: Estrogen receptor (Homo sapiens) (UniProt P03372); test: CCTE_Deisenroth_AIME_96WELL_LUC_Inactive: CCTE's 96-well Estrogen Receptor Transactivation Assay without AIME metabolic competence (ERTA luciferase; metabolism negative), Deisenroth Lab (AID 2284025)
# Procedure, shortened: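 VM7Luc4E2 breast cells, luciferase read 24 h after dosing with medium pre-incubated 2 h on alginate-water lids (metabolism negative). 10-point series 0.002–200 uM, single technical replicate, n≥4; fit relative to 17beta-estradiol.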
# [14] = molecular target: Estrogen receptor (Homo sapiens) (UniProt P03372); test: CCTE_Deisenroth_AIME_384WELL_LUC_Active: CCTE's 384-well Estrogen Receptor Transactivation Assay with AIME metabolic competence (ERTA luciferase; metabolism positive), Deisenroth Lab (AID 2284030)
# Procedure, shortened: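 In this metabolism-positive format, a 2-hour exposure to alginate-immobilized rat S9 precedes a 24 hour luciferase transactivation readout in VM7Luc4E2 cells. Dosing spans 10 concentrations from 0.002 to 200 uM.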
# [15] = CCTE_Deisenroth_AIME_384WELL_CTox_Active: Cytotoxicity Assessment (CTOX) in CCTE's 384-well Estrogen Receptor Transactivation Assay with AIME metabolic competence (metabolism positive), Deisenroth Lab (AID 2284037);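 also: activity means signal loss indicating cell death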
# Procedure, shortened: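 Chemicals pre-incubated 2 hours with alginate-immobilised phenobarbital/beta-naphthoflavone-induced male Sprague Dawley rat liver S9, then conditioned medium applied 24 hour to VM7Luc4E2 cells. Viability by fluorogenic protease substrate; 10-point series 0.002 - 200 uM.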
# [16] = molecular target: Estrogen receptor (Homo sapiens) (UniProt P03372); test: CCTE_Deisenroth_AIME_384WELL_LUC_Inactive: CCTE's 384-well Estrogen Receptor Transactivation Assay without AIME metabolic competence (ERTA luciferase; metabolism negative), Deisenroth Lab (AID 2284038);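 also: VM7Luc4E2 breast cells given medium preincubated 2 h with S9-free microspheres; hits raise estrogen receptor luciferase signal so potencies reflect agonists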
# Procedure, shortened: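 Metabolism-negative mode: chemicals (10-point, 0.002–200 uM) held 2 h with alginate-water microspheres, then conditioned medium applied to VM7Luc4E2 cells for 24 h. Luciferase induction referenced to 17beta-estradiol.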
# [17] = CCTE_Deisenroth_AIME_96WELL_CTox_Active: Cytotoxicity Assessment (CTOX) in CCTE's 96-well Estrogen Receptor Transactivation Assay with AIME metabolic competence (metabolism positive), Deisenroth Lab (AID 2284028)
# Procedure, shortened: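 Chemicals (0.002–200 uM) were first incubated 2 h with alginate-immobilized phenobarbital/beta-naphthoflavone-induced male rat liver S9; conditioned medium then went onto VM7Luc4E2 cells for 24 h, with viability read by protease-substrate fluorescence, fitted bidirectionally.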
# [18] = CCTE_Deisenroth_AIME_96WELL_CTox_Inactive: Cytotoxicity Assessment (CTOX) in CCTE's 96-well Estrogen Receptor Transactivation Assay without AIME metabolic competence (metabolism negative), Deisenroth Lab (AID 2284029)
# Procedure, shortened: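 Chemicals (0.002 - 200 uM, 10 points) incubated 2 h with alginate-water microspheres (no S9), then medium moved onto VM7Luc4E2 cells for 24 h. Viability by protease-substrate cleavage to fluorescent probe; bidirectional fitting.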
# [19] = CCTE_Shafer_MEA_dev_firing_rate_mean: CCTE's Neural Network Formation Assay for Mean Firing Rate, Shafer Lab (AID 2284031; active = hit-call score of the fitted dose curve at least 0.9, where 1 is the maximum; inactive = score below 0.9;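 also: AUC of well mean spike rate recorded on DIV 5 7 9 and 12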;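 as to AC50: curve fitted for loss of firing so AC50 reflects decreased mean firing rate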)
# Procedure, shortened: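 Rat primary cortical neurons were seeded on multielectrode arrays and treated from plating through day 12, with redosing at each feed. Spontaneous spiking was recorded four times; mean firing rate AUC was fitted downward against DMSO.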
# [20] = CCTE_Shafer_MEA_dev_per_burst_spike_percent: CCTE's Neural Network Formation Assay for Percent of Spikes in a Burst, Shafer Lab (AID 2284032; active = hit-call score of the fitted dose curve at least 0.9, where 1 is the maximum; inactive = score below 0.9;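 as to AC50: fitted as a decrease in burst spike percentage below DMSO baseline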)
# Procedure, shortened: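 Rat primary cortical neurons on 16-electrode MEA wells, dosed from plating day 0 for 12 days with renewal on DIV 5 and 9; spikes-in-bursts percentage averaged over bursting electrodes, collapsed as AUC across days 5, 7, 9, 12; loss direction versus DMSO.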
compound,measurement,setting,value
CCC(C)(CC)c1cc(NC(=O)c2c(OC)cccc2OC)on1,outcome,[1],inactive
same,outcome,[2],inactive
same,outcome,[3],inactive
same,outcome,[4],inactive
same,outcome,[5],inactive
same,outcome,[6],inactive
same,outcome,[7],inactive
same,outcome,[8],inactive
same,outcome,[9],inactive
same,AC50,[10],11.4 µM (active)
same,outcome,[11],inactive
c1ccc(-c2ccccc2)cc1,outcome,[1],inactive
same,outcome,[2],inactive
same,outcome,[3],inactive
same,AC50,[4],33.1 µM (active)
same,outcome,[5],inactive
same,outcome,[6],inactive
same,outcome,[7],inactive
same,outcome,[8],inactive
same,AC50,[12],77.8 µM (active)
same,outcome,[9],inactive
same,outcome,[13],inactive
same,outcome,[10],inactive
same,outcome,[11],inactive
same,AC50,[14],88 µM (active)
same,outcome,[15],inactive
same,outcome,[16],inactive
c1cc2ccc3cccc4ccc(c1)c2c34,outcome,[12],inactive
same,AC50,[13],42.1 µM (active)
same,outcome,[17],inactive
same,outcome,[18],inactive
same,outcome,[14],inactive
same,outcome,[19],inactive
same,outcome,[20],inactive
same,outcome,[15],inactive
same,outcome,[16],inactive
CCC(=O)O[C@H]1CC[C@H]2[C@@H]3CCC4=CC(=O)CC[C@]4(C)[C@H]3CC[C@]12C,outcome,[14],inactive
same,outcome,[15],inactive
same,outcome,[16],inactive
O=S(=O)(O)C(F)(F)C(F)(F)C(F)(F)C(F)(F)F,outcome,[19],inactive
same,outcome,[20],inactive
CCOCCOC(C)=O,outcome,[14],inactive
same,outcome,[15],inactive
same,outcome,[16],inactive
Cc1cccc([N+](=O)[O-])c1,outcome,[14],inactive
same,outcome,[15],inactive
same,outcome,[16],inactive
Sc1ccccc1,outcome,[14],inactive
same,outcome,[16],inactive
O=C(O)C(F)(F)C(F)(F)C(F)(F)C(F)(F)C(F)(F)C(F)(F)C(F)(F)C(F)(F)F,outcome,[14],inactive
same,outcome,[19],inactive
same,outcome,[20],inactive
same,AC50,[15],146 µM (active)
same,outcome,[16],inactive
Clc1ccc(Cl)cc1,outcome,[14],inactive
same,outcome,[16],inactive
CCCCCCCCOC(=O)c1ccccc1C(=O)OCCCCCCCC,outcome,[12],inactive
same,AC50,[13],2.22 µM (active)
OCC(O)CO,AC50,[14],0.0002 µM (active)
same,outcome,[14],inactive
same,outcome,[15],inactive
same,AC50,[16],0.000417 µM (active)
same,outcome,[16],inactive
C[C@]12CCC(=O)C=C1CC[C@@H]1[C@@H]2CC[C@@]2(C)[C@H]1CC[C@]2(C)O,AC50,[14],1.8 µM (active)
same,AC50,[16],1.63 µM (active)
Cc1ccccc1O,outcome,[14],inactive
same,outcome,[16],inactive
C[C@]12CCC(=O)C=C1CC[C@@H]1[C@@H]2CC[C@]2(C)C(=O)CC[C@@H]12,outcome,[14],inactive
same,outcome,[15],inactive
same,outcome,[16],inactive
C=CC(=O)NCNC(=O)C=C,outcome,[14],inactive
same,outcome,[15],inactive
same,outcome,[16],inactive
Clc1ccc(C(c2ccccc2Cl)C(Cl)(Cl)Cl)cc1 (stereo not given),AC50,[19],2.03 µM (active)
same,AC50,[20],1.99 µM (active)
Nn1cnnc1,outcome,[14],inactive
same,outcome,[16],inactive
Cc1cc(-c2ccc(N)c(C)c2)ccc1N,AC50,[14],11.9 µM (active)
same,outcome,[15],inactive
same,AC50,[16],15.2 µM (active)
CC(c1ccc(O)cc1)(c1ccc(O)cc1)c1ccc(O)cc1,outcome,[1],inactive
same,outcome,[3],inactive
same,AC50,[4],29.6 µM (active)
same,AC50,[5],32.9 µM (active)
same,outcome,[6],inactive
same,outcome,[7],inactive
same,outcome,[8],inactive
same,outcome,[9],inactive
same,AC50,[10],33.4 µM (active)
same,AC50,[11],28.8 µM (active)
NS(=O)(=O)C(F)(F)C(F)(F)C(F)(F)C(F)(F)C(F)(F)C(F)(F)C(F)(F)C(F)(F)F,outcome,[19],inactive
same,AC50,[20],15 µM (active)
same,outcome,[20],inactive
Cc1ccc(O)c(C)c1,outcome,[14],inactive
same,outcome,[16],inactive
C1CC2OC2CC1C1CO1 (stereo not given),outcome,[14],inactive
same,outcome,[16],inactive
O=S(=O)(O)C(F)(F)C(F)(F)C(F)(F)C(F)(F)C(F)(F)C(F)(F)F,outcome,[14],inactive
same,outcome,[19],inactive
same,outcome,[20],inactive
same,outcome,[15],inactive
same,outcome,[16],inactive
Cc1cc2c3c(c1)C(c1ccccc1)=N[C@@H](NC(=O)c1ccncc1)C(=O)N3CC2,outcome,[14],inactive
same,outcome,[16],inactive
CCCCCCOC(=O)c1ccccc1C(=O)OCCCCCC,outcome,[14],inactive
same,outcome,[16],inactive
Cc1ccccc1CO[C@@H]1C[C@@]2(C(C)C)CC[C@]1(C)O2,outcome,[15],inactive
CCOP(=S)(OCC)SCSC(C)(C)C,AC50,[19],23.4 µM (active)
same,outcome,[19],inactive
same,AC50,[20],23.1 µM (active) and 27.1 µM (active)
